High-throughput results (PubChem BioAssay)
In the library only some 6.5% were active in any assay of this set; here they are far more common.
Vaccinia Venus: vaccinia inhibition (Venus reporter); Vaccinia virus Venus reporter expression, fluorescence; Potency, µM (highest dose often 36.5 µM), without a hit: at the top dose activity change, negative = inhibition, actives largely listed as inhibitors; hit rate 0.46% among 330,000; AID 720580; calls by dose curve; tested in A549 cells; also: potency is read from the fitted curve at half-maximal effect; nearly all actives have a fitted effect of over 30% in size
Lassa entry inh: blocks Lassa virus binding to or entry into cells | Lassa virus pseudotype entry inhibition, cell reporter | Potency, µM (titrated, usually from 37.9 µM), without a hit: at the top dose activity change, negative = inhibition, hits mostly inhibitors | hit rate 1.2% among 300,000; calls by dose curve; tested in HEK293 cells; also: potency is read from the fitted curve at half-maximal effect; nearly all actives have a fitted effect of over 50% in size
HCMV antiviral: inhibitors of human cytomegalovirus; HFF cells, HCMV-luciferase reporter, 72 h; hits give low values; activity change, negative = inhibition, % at 57.5 µM; hit rate 4.5% among 410,000; in the data active = activity change below about -60%; inconclusive = no clear call, values can overlap the other calls; inactive = above about -39%
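Steps: HFFs plated, 16 h 37C; compounds added; HCMV-luciferase added to MOI 1 PFU/cell; 72 h 37C; OneGlo reagent, 5 min room temperature; luminescence read, normalized to controls.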
Vaccinia mCherry: inhibitors of vaccinia virus infection (mCherry reporter signal). Vaccinia virus mCherry reporter infection, fluorescence. Potency, µM (top dose mostly 36.5 µM), for the others: at the highest dose activity change, negative = inhibition, actives largely listed as inhibitors. hit rate 0.63% among 310,000. AID 720579; calls by dose curve; tested in A549 cells; also: potency is read from the fitted curve at half-maximal effect; nearly all actives have a fitted effect of over 35% in size
FMDV antiviral: foot and mouth disease virus antiviral activity. FMDV antiviral cell-based qHTS. Potency, µM (series often up to 57.9 µM), without a hit: at the top dose activity change, negative = inhibition, most hits filed as inhibitors. hit rate 1.2% among 410,000; calls by dose curve; tested in HEK293T cells; also: read-out not given here; potency is read from the fitted curve at half-maximal effect; nearly all actives have a fitted effect of over 45% in size
MARV entry inh: inhibitors of Marburg virus binding or cell entry; Marburg virus pseudotyped entry inhibition, cell reporter; Potency, µM (doses to about 37.8 µM), without a hit: top-dose activity change, negative = inhibition, actives largely listed as inhibitors; hit rate 1.8% among 300,000; calls by dose curve; tested in HEK293 cells; also: potency is read from the fitted curve at half-maximal effect
An asterisk follows results filed as active; [ ] = another dose, or the depositor's remark. % is scaled to controls: 0 for no effect and ±100 for the full control effect.

O=C(Cc1cccnc1)N1CC(=O)N2[C@@H](CO)[C@H](c3ccc(Br)cc3)[C@@H]2C1 was read as HCMV antiviral -8.
For CSc1cccc(NC(=O)Nc2ccccc2)c1 the results were Vaccinia Venus -22%, Lassa entry inh 0%, HCMV antiviral -12, Vaccinia mCherry -12%, FMDV antiviral 32% and MARV entry inh 16%.
O=C(NCc1ccc(F)cc1)c1ccc(CS(=O)Cc2ccc(Cl)cc2)o1 (configuration not stated) was read as Vaccinia Venus -14%, Lassa entry inh -29%[46.1 µM], HCMV antiviral -26, Vaccinia mCherry -16% and FMDV antiviral -24%.
`CCOC(=O)Cn1c(=O)n(C2CCCCC2)c2nc(-c3cccc(F)c3)nc(C(N)=O)c21` gave Vaccinia Venus 2%, Lassa entry inh 25%[46.1 µM], HCMV antiviral 7, Vaccinia mCherry -4% and FMDV antiviral -13%.
Screening Oc1cc2c(cc1O)[C@H]1c3ccccc3CNC1CC2 (some centres not stated) returned MARV entry inh 16µM*.
Screening Cc1ccc(C(=O)Nc2ccccc2N2CCCCC2)cc1 returned Vaccinia Venus 10%, Lassa entry inh -4%[46.1 µM], HCMV antiviral -11, Vaccinia mCherry -25%, FMDV antiviral -20% and MARV entry inh -18%[46.1 µM].
Screening Cc1ccc(-c2csc(=Nc3cccnc3)n2CCCn2ccnc2)cc1C returned Vaccinia Venus inconclusive, Lassa entry inh inconclusive, HCMV antiviral -95*, Vaccinia mCherry -12%, FMDV antiviral 16µM* and MARV entry inh inconclusive.
Screening CCOC(=O)c1c(C)[nH]c(C(=O)N2CCN(c3ccc(OC)cc3)CC2)c1C returned Vaccinia Venus -18%, Lassa entry inh 7.9µM*, HCMV antiviral -35, Vaccinia mCherry inconclusive, FMDV antiviral 28% and MARV entry inh inconclusive.
For CC(=O)C1CCC2C3CCC4CC(O)CCC4(C)C3CC(O)C12C (configuration not stated) the results were Vaccinia Venus -10%, Vaccinia mCherry -14% and FMDV antiviral -15%.
COc1ccc(C(=O)/C=C/c2ccc(OC)c(Cn3nnc4ccccc43)c2)cc1 was read as Vaccinia Venus inconclusive, Lassa entry inh inconclusive, HCMV antiviral inconclusive, Vaccinia mCherry 13µM*, FMDV antiviral 13µM* and MARV entry inh inconclusive.
Screening O=C(CCCn1c(=O)c2ccccc2n(Cc2cccc(F)c2)c1=O)NCc1ccccc1Cl returned Vaccinia Venus 0%, Lassa entry inh -13%[46.1 µM], HCMV antiviral -4, Vaccinia mCherry inactive, FMDV antiviral -7% and MARV entry inh -14%[46.1 µM].
Screening Cc1cccc(Oc2ccccc2NC(=O)CSCC(=O)Nc2cc(C)on2)c1 returned Vaccinia Venus -4%, Lassa entry inh inconclusive, HCMV antiviral inconclusive, Vaccinia mCherry -27%, FMDV antiviral inconclusive and MARV entry inh 3.5µM*.
For CN(C)c1ccc(C=C2c3ccccc3-c3ccccc32)cc1 the results were Vaccinia Venus -12% and Vaccinia mCherry -22%.
`Cc1cn2c(=O)cc(COC(=O)C(C)Oc3ccccc3)nc2s1` (configuration not stated) gave Vaccinia Venus 0%, Lassa entry inh 0%[46.1 µM], HCMV antiviral 12, Vaccinia mCherry -5% and FMDV antiviral -3%.
For Cc1ccc2c(c1)[nH]c1c(N3CCN(Cc4ccccc4)CC3)ncnc12 the results were Vaccinia Venus inconclusive, Lassa entry inh 21µM*, HCMV antiviral -85*, Vaccinia mCherry inconclusive and MARV entry inh 16µM*.
O=C(Nc1ccccc1N1CCN(C(=O)c2ccccc2)CC1)c1cc2ccccc2o1 was read as Vaccinia Venus -5%, Lassa entry inh 11%, HCMV antiviral 19, Vaccinia mCherry -8%, FMDV antiviral inconclusive and MARV entry inh inconclusive.
For CCOC(=O)N/N=C/c1cn(CCCOc2ccc(C)cc2)c2ccccc12 the results were Vaccinia Venus -24%, Lassa entry inh inconclusive, HCMV antiviral -5, Vaccinia mCherry inconclusive, FMDV antiviral -12% and MARV entry inh 7.1µM*.
Cn1cccc/c1=N\c1cccc[n+]1C was read as HCMV antiviral -74* and FMDV antiviral -21%.
C/C(CC(=O)Nc1cc(C)ccn1)=N\NC(=O)c1cccc(C)c1O was read as Vaccinia Venus -30%, Lassa entry inh inconclusive, HCMV antiviral -98*, Vaccinia mCherry inconclusive, FMDV antiviral 51% and MARV entry inh inconclusive.
For CCOC(=O)c1c(C)sc2c1N(C(=O)CCl)c1cc(Cl)ccc1S2 the results were Vaccinia Venus -30%, Lassa entry inh inconclusive, HCMV antiviral -96*, Vaccinia mCherry inconclusive, FMDV antiviral 10µM* and MARV entry inh inconclusive.
Screening CC(C)CC1C(=O)N(Cc2cn(CCC3OCCO3)nn2)CCS(=O)(=O)N1Cc1ccc(-c2ccc(F)cc2)cc1 (configuration not stated) returned Vaccinia Venus -25%, Lassa entry inh -21%[46.1 µM], HCMV antiviral -24, Vaccinia mCherry -29% and FMDV antiviral -6%.
Cc1ccccc1-n1c(C)nnc1SC(C)C(=O)NCc1ccco1 (configuration not stated) was read as Vaccinia Venus -16% and Vaccinia mCherry -26%.
For CCCCNC(=O)CSc1nc2cc3c(cc2c(=O)n1Cc1ccco1)OCO3 the results were Vaccinia Venus 5%, Lassa entry inh -6%, HCMV antiviral -61*, Vaccinia mCherry -1%, FMDV antiviral inconclusive and MARV entry inh -27%.
Cc1ccc(C2=Nc3ccccc3N(CC(=O)Nc3ccccc3C)C(=O)C2)cc1C was read as Vaccinia Venus -5%, Lassa entry inh 7%[46.1 µM], HCMV antiviral 61, Vaccinia mCherry -5% and FMDV antiviral 31%.
CC(C)(C)OC(=O)N1CCC(c2c(C(=O)N3CCN(c4ccccn4)CC3)cnn2-c2cccc(F)c2)CC1 was read as Vaccinia Venus -10%, Lassa entry inh inconclusive, HCMV antiviral 0, Vaccinia mCherry -10% and FMDV antiviral -21%.
`CN(c1ccc(C(=O)Nc2ccc(F)cc2F)cc1)S(=O)(=O)c1ccccc1` gave Vaccinia Venus -26%, Lassa entry inh 11µM*, HCMV antiviral -33, Vaccinia mCherry -5%, FMDV antiviral inconclusive and MARV entry inh -27%.
COCCNS(=O)(=O)c1ccc(-c2ccc(C)cc2)cc1 was read as Lassa entry inh inconclusive, HCMV antiviral -64*, FMDV antiviral 4% and MARV entry inh -1%.
For O=C(Cc1ccccc1)N/N=C/c1ccccn1 the results were Vaccinia Venus -18%, Lassa entry inh 5%, HCMV antiviral -84*, Vaccinia mCherry -3% and MARV entry inh 15%.
For CC(=O)Nc1ccc(Nc2nc(-c3cc4ccccc4oc3=O)cs2)cc1 the results were Vaccinia Venus inconclusive, Lassa entry inh -14%, HCMV antiviral 1, Vaccinia mCherry -20%, FMDV antiviral -30% and MARV entry inh -32%.
